Reference: PubChem BioAssay (NCI)
About 79,000 compounds went through this panel and 15% of them were active in at least one assay; those are over-represented in the sample as a whole. Active and inactive are the calls of the source. Rule as the data show it: active = growth inhibition above about 70%; inactive = the rest.

Assay: NCI Yeast Anticancer Drug Screen. Data for the CLN2oe strain (AID 163);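 also: 0% = growth of vehicle-only control cultures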
Conditions: S. cerevisiae CLN2oe strain, active compounds read high
Procedure: Growth inhibition of yeast strains with defined genetic alterations is measured as a screen for potential anti-cancer activity. Selected strains with alterations in DNA damage repair or cell cycle control were exposed to compounds and growth inhibition was measured relative to vehicle treated controls. The strain used in this assay is CLN2oe

Measured: growth inhibition

CCOC1(c2cccc([N+](=O)[O-])c2)c2ccccc2Oc2ccccc21
inactive: at 1.2 µM -6% | at 3.7 µM -1% | at 11.0 µM 0% | at 33.0 µM -1% | at 100.0 µM 2%

Cc1ccc(S/C(=C\C(=O)O)c2ccccc2)cc1
inactive: at 1.2 µM 1% | at 3.7 µM -2% | at 11.0 µM 5% | at 33.0 µM 16% | at 100.0 µM 35%

CNCCCNc1c2ccccc2nc2cccc([N+](=O)[O-])c12
inactive: at 1.2 µM -1% | at 3.7 µM 28%
active: at 11.0 µM 80% | at 33.0 µM 93% | at 100.0 µM 97%

O=C(O)C1CC(c2ccccc2)=NN1c1ccccc1 (stereo not given)
active: at 100.0 µM 97%
inactive: at 1.2 µM -5% | at 3.7 µM 17% | at 11.0 µM 22% | at 33.0 µM 29%

O=[N+]([O-])c1cccc2nc3ccccc3c(NCCCn3ccnc3[N+](=O)[O-])c12
active: at 33.0 µM 82% | at 100.0 µM 92%
inactive: at 1.2 µM 5% | at 3.7 µM 27% | at 11.0 µM 46%

COc1c(O)c(C=O)c(Br)c(C=O)c1O
inactive: at 1.2 µM 2% | at 3.7 µM 0% | at 11.0 µM 17% | at 33.0 µM 40%
active: at 100.0 µM 90%

Cc1nc(Nc2ccccc2[N+](=O)[O-])sc1C(=O)CC(=O)C(=O)Nc1c(C(C)C)cccc1C(C)C
inactive: at 1.2 µM 3% | at 3.7 µM 1% | at 11.0 µM 4% | at 33.0 µM 11% | at 100.0 µM 12%

Cc1cc(C)c(NC(=S)NC(=O)c2ccccc2)cc1C
inactive: at 1.2 µM -63% | at 3.7 µM -78% | at 11.0 µM -58% | at 33.0 µM -64% | at 100.0 µM -57%
